# High-throughput results (PubChem)
# The list is not random: actives were taken first. Their share in the collection is about 1.5%.
# USP1 inh – Inhibitors of USP1/UAF1: Primary Screen | Potency, µM (series often up to 57.1 µM), most hits filed as inhibitors | hit rate 0.23% among 390,000 | Ubiquitin carboxyl-terminal hydrolase 1 (Homo sapiens), O94782 | recombinant USP1/UAF1, Ub-Rhodamine cleavage fluorescence; also: nearly all actives have a fitted effect of over 60% in size
#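 1 nM enzyme complex + cpd, 15 min RT; start with Ub-Rho 150nM final; kinetic fluorescence ex 480/em 540, 6 reads q60 s. Buffer 50mM HEPES pH 7.8, 0.5mM EDTA, 0.1 mg/ml BSA, 1mM TCEP, 0.01% Tween-20.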
# TrxR1 substrate – qHTS Assay for Substrates of Mammalian Selenoprotein Thioredoxin Reductase 1 (TrxR1): qHTS; Potency, µM (doses to about 114 µM); purified TrxR1 substrate turnover, NADPH consumption readout; Thioredoxin reductase 1, cytoplasmic (Rattus norvegicus), O89049; AID 588456, 2011; hit rate 0.01% among 390,000; also: nearly all actives have a fitted effect of over 50% in size
# Target sequence (O89049 whole entry, looked up): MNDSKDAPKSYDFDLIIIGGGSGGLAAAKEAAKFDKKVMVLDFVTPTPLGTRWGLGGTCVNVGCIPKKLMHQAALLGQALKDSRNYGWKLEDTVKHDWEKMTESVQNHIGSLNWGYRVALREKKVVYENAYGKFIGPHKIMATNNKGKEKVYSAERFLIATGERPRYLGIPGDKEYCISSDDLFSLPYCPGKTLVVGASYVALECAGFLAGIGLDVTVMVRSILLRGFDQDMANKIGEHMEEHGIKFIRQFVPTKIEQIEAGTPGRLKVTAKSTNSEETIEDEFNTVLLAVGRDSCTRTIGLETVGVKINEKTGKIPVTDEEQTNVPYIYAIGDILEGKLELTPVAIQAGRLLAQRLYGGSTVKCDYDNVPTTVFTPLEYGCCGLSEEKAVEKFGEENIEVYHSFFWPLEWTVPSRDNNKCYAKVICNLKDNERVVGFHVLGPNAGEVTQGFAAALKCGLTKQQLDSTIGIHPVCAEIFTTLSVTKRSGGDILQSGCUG
#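 Rat TrxR1, dispensed at 90 nM, was prereduced with 400 uM NADPH (final) for 5 min at ~22 deg C, then incubated with compound 15 min before 400 uM selenite. A first-read NADPH fluorescence drop versus no-compound background flagged substrates.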
# TrxR1 inh – qHTS Assay for Inhibitors of Mammalian Selenoprotein Thioredoxin Reductase 1 (TrxR1): qHTS. Thioredoxin reductase 1, cytoplasmic (Rattus norvegicus), O89049. recombinant rTrxR1, NADPH fluorescence consumption, selenite substrate. Potency, µM (doses to about 114 µM), actives largely listed as inhibitors. hit rate 1% among 390,000; also: nearly all actives have a fitted effect of over 65% in size
#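 Rat TrxR1 (90 nM in the dispensed reagent) was pre-reduced with 400 uM NADPH for 5 min at room temperature, then incubated with compound for 15 min. After 400 uM selenite was added, NADPH fluorescence (Ex 340/Em 450 nm) was followed for 8 min.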
# Coupling enz – qHTS Assay for Inhibitors of Fructose-1,6-bisphosphate Aldolase from Giardia Lamblia: Coupling assay counterscreen; coupling enzyme system counterscreen, AmpLite Red fluorescence; activity change, negative = inhibition, % at 58.2 µM, hits read low; hit rate 0.67% among 290,000; AID 2472, 2010; in the data active = activity change below about -30%
#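 First, compound is pin-transferred into glyceraldehyde-3-phosphate coupling-enzyme reagent at 57.5 uM final and held 10 min at RT. Next, substrate, coupling system and AmpLite Red are added. After 20 min RT, fluorescence (525/598 nm) is read.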
# GALK inhibitor – qHTS Assay for Inhibitors of Human Galactokinase (GALK). P51570. Purified GALK, Kinase-Glo residual ATP luminescence. Potency, µM (series often up to 57.5 µM), actives largely listed as inhibitors. hit rate 0.007% among 270,000. AID 1868, 2009
#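 The enzyme phosphorylates galactose (100 uM) using ATP (35 uM); inhibition is detected as higher residual ATP, quantified by bioluminescence after 1 h reaction at room temperature, pH 8.0.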
# A number is an active result; n = inactive; u = inconclusive; x = no result shown; ! = a repeat was not active; [ ] = remark or other dose. Unless noted, calls follow the shape of the dose curve; as a rule, active = well fitted curve in the direction sought with a large enough effect; inconclusive = small, poorly fitted or top-dose-only effect, or another doubt; inactive = no such curve, though single readings can be large; an effect the other way counts as inactive or inconclusive.
SMILES,USP1 inh,TrxR1 substrate,TrxR1 inh,Coupling enz,GALK inhibitor
CCOc1cc(C2CC(=O)N3CN(C4CCCCC4)CSC3=C2C#N)ccc1O (stereo not given),u,n,u,-35.2,n
O=C(Nc1ccc(NC(=S)NC(=O)c2cccs2)cc1)c1ccccc1,n,n,n,n,n
CCc1ccccc1NC(=O)CN(C)Cc1c(O)ccc2ccccc12,n,n,40µM,n,n
CCOC(=O)C1CCN(C(=O)c2cc(COc3ccc(OC)c4ccccc34)on2)CC1,n,n,n,-37.2,n
COCc1cc(S(=O)c2ccc(Cl)cc2)nc(C)n1 (stereo not given),u,n,14µM,n,n
O=C(C[N+]12CN3CN(CN(C3)C1)C2)c1ccc(I)cc1,x,n,n,x,x
CCN(CC)S(=O)(=O)c1cccc(C(=O)N/N=C/c2cccc(O)c2O)c1,n,n,n,-52.4,n
COc1ccc(NC(=O)CC2Sc3ncnn3C2=O)cc1 (stereo not given),n,n,1.58µM,n,n
O=C(CSc1nc2ccccc2c(=O)[nH]1)c1ccc(O)c(O)c1,n,n,50µM,n,n
O=C1c2ccccc2C(=O)c2c1cccc2-n1nnc2ccccc21,n,n,n,n,n
CC#CCN1c2ccccc2[C@]23C[C@@H](C(=O)OC)N(S(=O)(=O)c4ccc([N+](=O)[O-])cc4)C2=NC(C(=O)OC)=C(C(=O)OC)[C@H]13,x,x,x,n,x
O=C(c1ccco1)N1CCN(C(=O)c2sccc2-c2ccccc2)CC1,n,n,15.8µM,n,n
O=C1CC(N2CCC(c3nc4ccccc4o3)CC2)C(=O)N1c1ccc(Cl)c(C(F)(F)F)c1 (stereo not given),n,n,18µM,n,n
COc1ccc(N2CCN(C(c3ccccc3)c3nnnn3C(C)C)CC2)cc1 (stereo not given),x,n,n,x,x
Nc1nc(Sc2c([N+](=O)[O-])cc(C(F)(F)F)cc2[N+](=O)[O-])n[nH]1,n,n,16µM,n,n
CCCCCC(O)(CCN1CCCCC1)c1ccc(OCC)cc1 (stereo not given),n,n,8.91µM,n,n
O=C1C=C(Nc2ccccc2O)c2ccccc2C1=O,18µM,u,n,-60,n
CN(C)c1ccc(/C=C/c2sc3ccccc3[n+]2CCCCI)cc1,x,n,u,x,x
Cc1ccc(S(=O)(=O)CCC(=O)c2cccc([N+](=O)[O-])c2)cc1,n,n,u,n,n
O=C(Cn1cc(COc2c(F)c(F)cc(F)c2F)nn1)c1ccc(O)cc1,n,n,50.1µM,x,x
COc1ccc(C(=O)C[n+]2ccc(Cl)c3ccc(Cl)cc32)cc1,x,n,n,x,x
O=C1/C(=C/c2ccc(N3CCOCC3)o2)SC(=Nc2ccccc2)N1CCc1c[nH]c2ccccc12,n,n,10µM,n,n
CN1C(=O)/C(=C/c2coc3ccc(O)cc3c2=O)SC1=S,n,n,n,n,n
CN1CCS/C1=C\C=C1/SC(=S)N(CC(=O)O)C1=O,25.1µM,u,n,n,n
O=C(/C=C/c1ccccc1[N+](=O)[O-])N1CCCCC1,n,n,n,n,n
SMILES,USP1 inh,TrxR1 substrate,TrxR1 inh,Coupling enz,GALK inhibitor
CC(C)NC(=O)CCN1C(=O)c2ccccc2Sc2ncccc21,n,n,n,n,x
N=C1/C(=C\c2coc3ccc(O)cc3c2=O)C(=O)N=C2SC=CN12,28.2µM,n,u,n,x
Cc1cc(N/N=C/c2ccccc2)nc(NCc2ccccc2)n1,n,n,n,n,x
N#Cc1nc(-c2ccc(OCc3ccc(Cl)cc3)cc2)oc1N1CCCCCC1,x,n,n,x,x
O=C(CSc1ccc(-c2ccco2)nn1)Nc1ccc(F)cc1F,n,n,25.1µM,x,n
C=CCN1c2ccccc2[C@]23C[C@@H](C(=O)OC)N(S(=O)(=O)c4ccc5c(c4)OCCN5C)C2=NC(C(=O)OC)=C(C(=O)OC)[C@H]13,x,x,x,n,x
O=C(CSc1nnc(Cc2cccs2)n1Cc1ccco1)Nc1cc(Cl)cc(Cl)c1,n,n,u,n,n
COC(=O)C1=C(C)N(Cc2ccco2)C(=O)/C1=C\c1ccc([N+](=O)[O-])cc1,n,n,20µM,n,n
C=C(c1ccc2ccccc2n1)c1cccs1,x,n,n,x,x
CC(=O)Oc1oc(-c2ccccc2)nc1/C=N/c1ccccn1,n,n,7.08µM,n,n
COc1ccc(OC)c2c1C(=O)c1ccccc1C2=O,32µM,n,n,n,n
Cc1oc(=O)c(NC(=O)c2ccccc2)cc1C(N)=O,n,n,n,n,n
CCOC(=O)CNC1CC(=O)N(c2ccc(Br)cc2)C1=O (stereo not given),n,n,28µM,n,n
CC(=O)NS(=O)(=O)c1ccc(NC(=O)/C=C/c2ccc(C)o2)cc1,n,n,16µM,n,n
Nc1nc(O)c(N=Nc2ccc(S(N)(=O)=O)cc2)c(=O)[nH]1,n,n,n,n,x
CCOc1ccccc1NC(=O)Nc1ccc2c(c1)OCO2,n,n,n,n,n
O=C(NN1C(=O)/C(=C/C=C/c2ccco2)SC1=S)c1ccccc1O,n,n,56µM,n,n
COc1ccc(OC)c(C2Nc3c(Cl)ccc(C(=O)O)c3C3C=CCC32)c1 (stereo not given),u,n,n,n,n
Cc1ccc(S(=O)(=O)N2CCN(c3nc(-c4cncnc4)nc4ccccc34)CC2)cc1,x,n,n,x,x
CC(=O)Oc1oc(-c2ccccc2)nc1C=Nc1ccc(N(C)C)cc1,25.1µM,n,n[11.4 µM],n,n
CC(C(=O)Nc1sc2c(c1C(=O)NCc1ccco1)CCCC2)N1C(=O)c2ccccc2C1=O (stereo not given),n,n,n,n,n
O=C1NN(C(=O)Nc2ccc(Br)cc2)C(c2ccccc2)C1c1ccccc1 (stereo not given),x,x,x,n,x
